Screens (PubChem BioAssay)
An excerpt weighted towards active compounds, which were near 4.1% of everything screened.
DAX1 inh-1 = DAX1 (NR0B1) inhibition, primary screen; 370,000 tested, 1.1% active; HEK293T StAR-luciferase reporter, SF-1/DAX-1 repression relief; inhibition, % at 6.8 µM;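 active = inhibition above the mean over all tested compounds plus 3 SD, cut at about 3.6% in these data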;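 note: 0% = DAX-1 cells with DMSO and 100% = cells lacking DAX-1 with DMSO; higher inhibition means more luminescence from relief of DAX-1 repression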
DAX1 inh-2 = NR0B1 (DAX1) inhibition | P51843 | HEK293 Gal4-DAX1 luciferase reporter, luminescence | inhibition, % at 6.75 µM | 340,000 tested, 0.99% active;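 active = inhibition above the mean over all tested compounds plus 3 SD, cut at about 4.2% in these data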;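 note: 0% = DAX1-transfected cells with DMSO and 100% = empty-vector control cells with DMSO; inhibition shows as a rise in luminescence from relieved DAX1 repression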
Target sequence (P51843 207-470 limits assumed): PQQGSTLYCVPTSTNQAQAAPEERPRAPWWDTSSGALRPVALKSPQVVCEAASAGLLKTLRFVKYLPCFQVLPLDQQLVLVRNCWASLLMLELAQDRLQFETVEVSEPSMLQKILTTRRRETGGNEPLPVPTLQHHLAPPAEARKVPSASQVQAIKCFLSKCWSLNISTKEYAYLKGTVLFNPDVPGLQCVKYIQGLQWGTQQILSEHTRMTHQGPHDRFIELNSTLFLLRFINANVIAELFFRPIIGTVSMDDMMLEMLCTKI
hcDAF-12 act = H. contortus DAF-12 activation, primary screen; activation, % at 6.8 µM; HEK293 hcDAF-12 lit1-tk-luc reporter, luminescence; 0% DMSO, 100% Δ7-dafachronic acid; 370,000 tested, 1.4% active;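 active = activation above the mean of all tested compounds plus 3 SD, cut at about 5.5% in these data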;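 note: 100% = response to 3 µM Δ7-dafachronic acid high control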
hgDAF12 agonist = agonists of H. glycines DAF-12 nuclear receptor; HEK293 GAL4-hgDAF12 UAS-luciferase reporter, agonist luminescence; normalized to butyrate control; activation, % at 6.8 µM; 370,000 tested, 1.8% active; AID 687014;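 active = activation above a cutoff set at the mean of all screened compounds plus 3 SD, cut at about 10% in these data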;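 note: 0% = DMSO wells and 100% = sodium butyrate wells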
ssDAF-12 act = activators of S. stercoralis DAF-12 nuclear receptor; activation, % at 6.8 µM; 370,000 tested, 1% active; HEK293 ssDAF-12/GRIP1 lit1-tk-luc reporter, luminescence; % of 3 µM dafachronic acid response;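 active = activation above the mean over all tested compounds plus 3 SD, cut at about 0.9% in these data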;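 note: 0% = DMSO-only wells and 100% = 3 µM delta7-dafachronic acid wells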
* marks the source's active call; other numbers are inactive results; x = no result shown.

SMILES | DAX1 inh-1 | DAX1 inh-2 | hcDAF-12 act | hgDAF12 agonist | ssDAF-12 act
Cc1cc(C)nc(NC(=O)Nc2ccc3c(c2)OCO3)c1 | 1 | 3 | 4 | 11* | -1
COc1cccc(C2CC(c3ccccc3OC)n3ncnc3N2)c1 (stereo not drawn) | 0 | 5.5* | 0 | 0 | -1
COc1ccc2nc(NC(=O)CSc3nnc(C)n3N)sc2c1 | 3.8* | 1 | 4 | 10 | 0
O=C(NCC(=O)N1CCCC1)c1ccc(Br)cc1 | 0 | 0 | 1 | 2 | 0
CC1OC(CCc2cccc(Cl)c2)Cc2[nH][nH]c(=O)c21 (stereo not drawn) | 3 | x | 4 | 7 | 2.0*
O=C1Nc2ccccc2S/C1=C/c1cccs1 | 0 | 2 | 4 | 7 | 1.3*
CCc1ccc(/C(C)=N\Nc2ccc([N+](=O)[O-])cc2)cc1 | 0 | 4.3* | 1 | 6 | 0
O=C(NCc1cc(Cl)cc(Cl)c1)c1ccc2sc([C@@H]3O[C@H](CO)[C@H](O)[C@H](O)[C@H]3O)nc2c1 | 0 | x | 1 | 0 | -1
COC(=O)[C@]12CCCCC=C1N(Cc1ccc(OC)cc1)C(=O)[C@@H]2CC(=O)N1CCCC1 | -1 | x | -1 | -3 | -2
S=C1NC2=C(CCCC2=C2SCCCS2)C(c2ccccc2)N1 (stereo not drawn) | 0 | -1 | -1 | -3 | -1
O=C(Nc1nc2cc3c(cc2s1)OCO3)c1ccc(N2C(=O)CCC2=O)cc1 | 0 | 1 | 0 | 1 | 1.4*
CC(=O)NC12CC3CC(C1)CC(C(=O)OCC(=O)Nc1ncc(Cl)cc1Cl)(C3)C2 | 0 | 2 | 0 | 1 | -1
CCn1ccc(C(=O)Nc2ccc(N(C)C(C)=O)cc2)n1 | 0 | 3 | 0 | 1 | -1
O=C(N/N=C/c1cccnc1)c1cccc(Cl)c1 | 0 | 4 | 1 | 7 | -1
COc1ccc(-n2c(SCC(=O)c3ccc4ccccc4c3)nnc2-c2ccccc2)cc1 | -1 | x | -3 | 0 | -1
Cc1ccc(C(=O)C(C)[n+]2cccc(C(N)=O)c2)cc1 (stereo not drawn) | 0 | 7.1* | -1 | -3 | -1
CCN(CC)C(=S)Nc1c(C)n(C)n(-c2ccccc2)c1=O | 0 | 4.5* | 0 | -4 | -2
C=c1[nH]cc(C(C)c2c(C)n(C)c3ccccc23)/c1=C/C (stereo not drawn) | 0 | x | 6.0* | 5 | 0
COc1ccc(C(=O)N2CCN(CCNC(=O)C(=O)Nc3ccc(F)cc3)CC2)cc1 | 0 | 0 | 0 | -1 | -1
Cc1ccc2c(c1)N(CC(=O)NCCCN1C(C)CCCC1C)C(=O)c1cccnc1O2 (stereo not drawn) | 0 | 4.8* | 0 | -2 | -1
CC(C(=O)Nc1ccc2c(c1)OCCO2)n1nnc(-c2ccccc2)n1 (stereo not drawn) | -1 | -1 | -1 | 1 | -1
Cc1ccccc1CN1CCCCC(NC(=O)C2CCC2)C1=O (stereo not drawn) | 0 | x | 1 | -1 | 1.9*
CC[C@@]1(c2cccc(Cl)c2)C(=O)N(C(=O)OC(C)C)N1C(=O)OC(C)C | -1 | x | 0 | -1 | -1
COC(=O)C1=C(C)N(Cc2ccc(C(F)(F)F)cc2)C(=NCc2ccc3c(c2)OCO3)NC1c1ccccc1C(F)(F)F (stereo not drawn) | 0 | x | -1 | 0 | -1
COc1ccc(OC)c(NC(=O)COC(=O)/C=C/c2ccco2)c1 | 0 | 1 | 0 | 0 | -1
SMILES | DAX1 inh-1 | DAX1 inh-2 | hcDAF-12 act | hgDAF12 agonist | ssDAF-12 act
CN(C)c1ccc(-c2nc3ncc(Cl)cc3[nH]2)cc1 | 0 | x | -2 | 0 | -1
COc1ccc(CN(CCN2CCOCC2)C(=O)c2cc(F)ccc2C)cc1OC | 0 | x | 0 | 0 | -2
COc1cccc(/C(O)=C/c2nc3ccc(C(=O)NCCc4cccc(C)c4)cc3[nH]c2=O)c1 | 1 | 0 | 1 | 3 | 1.1*
COc1cccc(N=Nc2ccc3ccccc3c2O)c1 | 2 | 4 | 4 | 10 | 1.6*
CCCCS(=O)(=O)N1CCCc2nc(-c3ccc(Br)cc3)ccc21 | 1 | x | 1 | 2 | -1
N#CCSc1ccccc1NC(=O)CN1C(=O)C2CC=CCC2C1=O (stereo not drawn) | -5 | 1 | 4 | 5 | 2.3*
CCc1ccc(OCC(=O)N(C)C)c(Br)c1 | 0 | 5.5* | -2 | 1 | -1
CC(C)(C)c1ccc(OCCC(=O)Nc2ccc(N3CCOCC3)cc2N2CCOCC2)cc1 | 4.0* | -2 | 0 | 1 | 0
O=C(Nc1ccc(Oc2ccccc2)nc1)C1CCCCN1Cc1ccc(O)cc1 (stereo not drawn) | 3.9* | 1 | 3 | 5 | 0
Cc1cc2nc(C3CCCCC3)c(Cc3ccsc3)n2c(C)c1Br | -2 | x | 1 | 2 | -1
N#Cc1ccc(C(=O)Oc2coc(CSc3ncccn3)cc2=O)cc1 | x | x | 1 | 3 | 0
O=[N+]([O-])c1ccc(S(=O)(=O)NCC2COc3ccccc3O2)cc1 (stereo not drawn) | 1 | 1 | 3 | 0 | 0
COc1ccccc1CNS(=O)(=O)c1cccs1 | -1 | 5.8* | 0 | -1 | 0
COC(=O)c1ccc2nc(C3CCCCC3)c(Cc3ccccc3)n2c1 | 1 | x | 5.9* | 3 | 0
CCCCOCCCNC(=O)C[C@@H]1C[C@@]2(C(=O)OCC)CCCC=C2N(Cc2ccc3c(c2)OCO3)C1=O | 1 | x | -1 | -2 | -1
CCc1cc(=O)oc2c3c(cc(OCC(=O)NC4CC4)c12)OC(C)(C)CC3 | -1 | 3 | -2 | -2 | -1
CC1=C(C(=O)OC(C)C)C(c2c[nH]c3ccccc23)n2ncnc2N1 (stereo not drawn) | 0 | 1 | 5.7* | -1 | 1
Cc1ccc(-c2nc(C3CCCN(S(=O)(=O)c4ccc(Cl)s4)C3)no2)cc1 (stereo not drawn) | -1 | x | -2 | 1 | -2
Cc1cc(C)nc(NC(=O)c2cc3ccccc3o2)n1 | 0 | 1 | 0 | 3 | -1
O=C(/C=C/[C@H]1O[C@@H](n2ccc(=O)[nH]c2=O)[C@H](O)[C@@H]1O)NCCN1CCCC1 | 0 | x | -1 | 0 | -1
CCN1C(=O)CCN(C2CCCC2)c2nc(Nc3ccc(C(=O)NC4CCN(C)CC4)cc3OC)ncc21 | 1 | 8.2* | 4 | -4 | 1
O=C(O)c1cccc(-c2csc(C(O)c3ccc(F)cc3)n2)c1 (stereo not drawn) | 4.2* | x | 2 | 6 | 0
O=C(/C=C/c1ccco1)Nc1cccc(NC(=O)/C=C/c2ccco2)n1 | 3 | 2 | 6.4* | 11* | -1
Cc1cccc(C)c1OCC(=O)Nc1cccc(C(=O)O)c1 | 3.8* | -2 | 3 | 10 | 0
O=C(/C=C/c1ccco1)NC(=S)Nc1ccccn1 | 2 | 5.9* | 0 | 8 | 0
Cc1nc2sc(C(=O)NCc3nccs3)c(N)c2c(C)c1Cl | 1 | x | 1 | 4 | -1
